Data taken from the supplement of paper PMC8728848.
Only a selection was taken, and the strongest signals are over-represented in it overall.

Legend:
Assay in all cases: glycan array binding signal (z-score within array); higher = stronger binding
Conditions in all cases: glycan notation: IUPAC condensed, linker removed
[1] = biological target: Gal(b1-4)GlcNAc(b1-3)Gal(b1-4)GlcNAc(b1-6)[Gal(b1-3)]GalNAc
How it was run: (§1)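 Columns mapping to the same glycan were averaged after glycan names were converted to IUPAC-condensed notation. The data come from 3228 arrays in the Consortium for Functional Glycomics database, limited to those with an available protein sequence. Binding is reported as a within-array Z-score averaged across arrays of one protein sequence and across linkers.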

[2] = biological target: Gal3S(b1-4)[Fuc(a1-3)]GlcNAc6S
How it was run: as §1

[3] = biological target: Gal3S6S(b1-4)GlcNAc6S
How it was run: as §1

[4] = biological target: Gal6P(b1-4)GlcNAc
How it was run: as §1

[5] = biological target: GalNAc(b1-4)GlcNAc
How it was run: as §1

[6] = biological target: GalNAc4S6S(b1-4)GlcNAc
How it was run: as §1

[7] = biological target: GalNAc6S(b1-4)GlcNAc
How it was run: as §1

[8] = biological target: Glc(b1-4)Glc
How it was run: as §1

[9] = biological target: GlcNAc(a1-4)Gal(b1-4)GlcNAc
How it was run: as §1

[10] = biological target: GlcNAc(a1-4)Gal(b1-4)GlcNAc(b1-3)Gal(b1-4)GlcNAc(b1-3)Gal(b1-4)GlcNAc
How it was run: as §1

[11] = biological target: GlcNAc(b1-3)Gal(b1-4)GlcNAc(b1-3)Gal(b1-4)GlcNAc
How it was run: as §1

[12] = biological target: GlcNAc(b1-3)Gal(b1-4)GlcNAc(b1-3)Gal(b1-4)GlcNAc(b1-2)Man(a1-3)[GlcNAc(b1-3)Gal(b1-4)GlcNAc(b1-3)Gal(b1-4)GlcNAc(b1-2)Man(a1-6)]Man(b1-4)GlcNAc(b1-4)[Fuc(a1-6)]GlcNAc
How it was run: as §1

[13] = biological target: GlcNAc(b1-6)Gal(b1-4)GlcNAc
How it was run: as §1

[14] = biological target: GlcNAc6S(b1-3)Gal(b1-4)GlcNAc
How it was run: as §1

[15] = biological target: Man(a1-2)Man(a1-3)[Man(a1-2)Man(a1-6)]Man
How it was run: as §1

[16] = biological target: Man(a1-2)Man(a1-6)[Man(a1-3)]Man(a1-6)[Man(a1-2)Man(a1-2)Man(a1-3)]Man
How it was run: as §1

[17] = biological target: Man(a1-3)[Man(a1-6)]Man(b1-4)GlcNAc(b1-4)[Fuc(a1-6)]GlcNAc
How it was run: as §1

[18] = biological target: Neu5Ac(a2-3)Gal(b1-3)GalNAc
How it was run: as §1

[19] = biological target: Neu5Ac(a2-3)Gal(b1-3)GalNAc(b1-4)[Neu5Ac(a2-3)]Gal(b1-4)Glc
How it was run: as §1

[20] = biological target: Neu5Ac(a2-3)Gal(b1-3)GalNAc(b1-4)[Neu5Ac(a2-8)Neu5Ac(a2-3)]Gal(b1-4)Glc
How it was run: as §1

[21] = biological target: Neu5Ac(a2-3)Gal(b1-4)GlcNAc(b1-2)Man(a1-3)[Neu5Ac(a2-3)Gal(b1-4)GlcNAc(b1-2)Man(a1-6)]Man(b1-4)GlcNAc(b1-4)[Fuc(a1-6)]GlcNAc
How it was run: as §1

[22] = biological target: Neu5Ac(a2-3)Gal(b1-4)GlcNAc(b1-3)Gal(b1-4)GlcNAc
How it was run: as §1

[23] = biological target: Neu5Ac(a2-6)Gal(b1-4)GlcNAc(b1-2)Man
How it was run: as §1

[24] = biological target: Neu5Ac(a2-6)Gal(b1-4)GlcNAc(b1-2)Man(a1-6)[Man(a1-3)]Man(b1-4)GlcNAc(b1-4)GlcNAc
How it was run: as §1

[25] = biological target: Neu5Ac(a2-6)Gal(b1-4)GlcNAc(b1-3)Gal(b1-3)GlcNAc
How it was run: as §1

[26] = biological target: Neu5Ac(a2-6)GalNAc(b1-4)GlcNAc6S
How it was run: as §1

[27] = biological target: Neu5Ac(a2-8)Neu5Ac(a2-3)Gal(b1-3)GalNAc(b1-4)[Neu5Ac(a2-3)]Gal(b1-4)Glc
How it was run: as §1

[28] = biological target: Neu5Ac(a2-8)Neu5Ac(a2-8)Neu5Ac(a2-8)Neu5Ac(a2-3)[GalNAc(b1-4)]Gal(b1-4)Glc
How it was run: as §1

[29] = biological target: Neu5Ac9Ac(a2-3)Gal(b1-3)GlcNAc
How it was run: as §1

[30] = biological target: Neu5Gc(a2-6)GalNAc
How it was run: as §1

B1: AT1G80310(18) (Arabidopsis thaliana), Q0WP36 (protein)
chain: METTTTPLLPGDRSRCGWLRRRLRLKNPLSSELSGAVGDLGTFIPIVLTLTLVSNLDLSTTLIFTGFYNIATGLLFDIPMPVQPMKSIAAVAVSESPHLTPSQIAAAGASTAATLLLLGATGAMSFLYNIIPLPVVRGVQLSQGLQFAFTAIKYVRFNYDTATLKPSSSPRIWLGLDGLILALAALLFIILSTGSGNDREAEDGDLAETSSNESQSRRRRLRLLSSIPSALIVFALGLVLCFIRDPSIFKDLKFGPSKFHILRISWDDWKIGFLRAAIPQIPLSVLNSVIAVCKLSNDLFDKELSATTVSISVGVMNLIGCWFGAMPVCHGAGGLAGQYRFGARSGLSVIFLGIGKLIVGLVFGNSFVRILSQFPIGILGVLLLFAGIELAMASKDMNSKEDSFIMLVCAAVSMTGSSAALGFGCGVVLYLLLKLRTLDCSSVTLFSRSSDESQVDSEAAPRDV
[1]
  glycan array binding signal (z-score): -0.516
[2]
  glycan array binding signal (z-score): -0.286
[3]
  glycan array binding signal (z-score): 0.953
[4]
  glycan array binding signal (z-score): 0.119
[5]
  glycan array binding signal (z-score): 3.09
[6]
  glycan array binding signal (z-score): 3.56
[7]
  glycan array binding signal (z-score): 2.89
[8]
  glycan array binding signal (z-score): 1.3
[9]
  glycan array binding signal (z-score): -0.622
[10]
  glycan array binding signal (z-score): 0.229
[11]
  glycan array binding signal (z-score): -0.512
[12]
  glycan array binding signal (z-score): 1.31
[13]
  glycan array binding signal (z-score): -0.608
[14]
  glycan array binding signal (z-score): 0.436
[15]
  glycan array binding signal (z-score): -0.796
[16]
  glycan array binding signal (z-score): -0.243
[17]
  glycan array binding signal (z-score): -0.517
[18]
  glycan array binding signal (z-score): 0.654
[19]
  glycan array binding signal (z-score): -0.383
[20]
  glycan array binding signal (z-score): 4.16
[21]
  glycan array binding signal (z-score): -0.895
[22]
  glycan array binding signal (z-score): -0.967
[23]
  glycan array binding signal (z-score): -0.534
[24]
  glycan array binding signal (z-score): -0.892
[25]
  glycan array binding signal (z-score): -0.646
[26]
  glycan array binding signal (z-score): -0.543
[27]
  glycan array binding signal (z-score): -0.86
[28]
  glycan array binding signal (z-score): -0.09
[29]
  glycan array binding signal (z-score): -0.052
[30]
  glycan array binding signal (z-score): 0.551
